Reference: PubChem BioAssay (NCATS)
Records with an inconclusive call do not appear. Active and inactive are the calls of the source. Unless noted, calls come from the whole dose curve; as a rule, active = well fitted curve in the direction sought with a large enough effect; inconclusive = small, poorly fitted or top-dose-only effect, or another doubt; inactive = no such curve, though single readings can be large; an effect the other way counts as inactive or inconclusive.

Experiments:
[1] = qHTS profiling for inhibitors of Plasmodium falciparum (3D7) proliferation (AID 743322; call rule not given here;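 note: infected erythrocytes exposed to compound for 72 h before lysis; 100% = DMSO vehicle wells and 0% = 0.29 µM artemisinin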); details: P. falciparum 3D7 proliferation; at 28.7 µM (top of the series)
In short: (§1)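 Erythrocytes infected with P. falciparum (0.3% parasitemia, 2.5% hematocrit) incubated with compounds 72 h at 37 C, 5% CO2. Lysis with saponin/Triton buffer containing SYBR Green I, overnight at room temperature in the dark; DNA fluorescence (485/535 nm) normalised to 0.29 uM artemisinin and DMSO.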

[2] = qHTS profiling for inhibitors of Plasmodium falciparum (DD2) proliferation (AID 743323; call rule not given here); details: lower = more inhibition; at 28.7 µM (top of the series)
In short: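 SYBR Green fluorescence (ex 485, em 535 nm) of lysed cultures gives parasite DNA content; wells normalized to artemisinin (0.29 uM) and DMSO controls. Infected red cells: 0.3% parasitemia, 2.5% hematocrit, 72 h, 37 C.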

[3] = qHTS profiling for inhibitors of Plasmodium falciparum (HB3) proliferation (AID 743324); details: Plasmodium falciparum HB3 blood-stage proliferation; at 28.7 µM (top of the series);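 note: 100% = DMSO vehicle wells and 0% = artemisinin-treated control wells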
In short: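 P. falciparum HB3 grown in erythrocytes (0.3% parasitemia, 2.5% hematocrit final) with compound for 72 h at 37 C, 5% CO2. Parasite DNA detected by SYBR Green after saponin/triton lysis overnight; normalized to 0.29 uM artemisinin and DMSO.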

[4] = qHTS profiling of the MIPE4 collection as inhibitors of Plasmodium falciparum (3D7) proliferation (AID 743344; call rule not given here;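 note: scaled between DMSO vehicle wells and 0.29 µM artemisinin as full inhibition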); details: P. falciparum 3D7 in erythrocytes, SYBR Green DNA fluorescence, 72 h; at 28.5 µM (top of the series) unless noted
In short: as §1

[5] = qHTS profiling of the MIPE4 collection as inhibitors of Plasmodium falciparum (DD2) proliferation (AID 743345; call rule not given here); details: P. falciparum Dd2 in erythrocytes, SYBR Green DNA, 72 h; at 28.5 µM (top of the series) unless noted
In short: as §1

[6] = qHTS profiling of the MIPE4 collection as inhibitors of Plasmodium falciparum (HB3) proliferation (AID 743347; call rule not given here;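 note: plate controls were DMSO vehicle wells for no effect and artemisinin wells for full effect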); details: P. falciparum HB3 in erythrocytes, SYBR Green DNA, 72 h; at 28.5 µM (top of the series) unless noted
In short: as §1

[7] = High-throughput drug toxicity screening in the BPDCN cell line Gen2.2 (AID 1224824; call rule not given here;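 note: cells exposed to compounds for 48 h before reading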); details: Gen2.2 BPDCN cells; at 45.8 µM (top of the series) unless noted
In short: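 Gen2.2 cells, 500 per well in phenol red-free RPMI with 10% FBS, exposed to compounds 48 h at 37 C, 5% CO2; viability by CellTiter-Glo luminescence. Percent activity scaled to DMSO (100%) and 9.2 uM bortezomib final (0%).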

[8] = High-throughput drug toxicity screening in the BPDCN cell line Cal-1 (AID 1224825; call rule not given here); details: Cal-1 BPDCN cell viability, qHTS; at 45.8 µM (top of the series) unless noted
In short: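 Exponentially growing Cal-1 cells, 500 per well in phenol red-free RPMI with 10% FBS, were exposed to compounds for 48 h at 37 °C, 5% CO2. Viability was read by CellTiter-Glo luminescence and normalised to DMSO (100%) and 9.2 uM bortezomib (0%).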

[9] = qHTS assay for measurement of the activity of small molecule inhibitors on Zika virus induced Caspase-3 activity in human iPSC derived neural progenitor cells (hNPCs) (AID 1224857); note: % of control where 0% means no effect; nearly all actives have a fitted effect of over 65% in size
In short: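 Pretreat hNPCs with compound 1 h; infect ZIKV 2 FFU/cell; 6 h 37 C, 5% CO2; Caspase-Glo 3/7, 30 min RT; luminescence; normalize to no-virus and virus-only wells.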

[10] = qHTS Screen of the MIPE 4.0 Collection Against Ewings Sarcoma (TC71) (AID 1259253); note: nearly all actives have a fitted effect of over 40% in size; note: potency is the fitted concentration of half-maximal effect
In short: (§2)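 Here, cells in 5% FBS RPMI were exposed for two days (48 h) to compound dilutions added four hours after plating. ATP-based CellTiter-Glo luminescence measured viability, normalized to vehicle and no-cell blanks.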

[11] = qHTS Screen of the MIPE 4.0 Collection Against Ewings Sarcoma (EW8) (AID 1259255); note: nearly all actives have a fitted effect of over 35% in size; note: potency is the fitted concentration of half-maximal effect;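 for viability: 100% = DMSO-treated cells and 0% = medium-only wells without cells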
In short: as §2

[12] = qHTS Screen of the MIPE 4.0 Collection Against Ewings Sarcoma (TC32) (AID 1259256); note: nearly all actives have a fitted effect of over 45% in size; note: potency is the fitted concentration of half-maximal effect
In short: as §2

[13] = Identifying Small Molecule Inhibitors of Pancreatic Cancer Stem Cells (SN12C, Adherent) (AID 1259358);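 note: cell survival measured after 48 h of compound exposure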; note: potency is the fitted concentration of half-maximal effect
In short: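 Luminescent ATP readout (CellTiter-Glo) quantifies surviving cells after a 48 h drug incubation. Normalization uses DMSO wells as no inhibition and media-only wells as full inhibition; bortezomib served as positive control.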

[14] = qHTS profiling of the MIPE4 collection as inhibitors of Plasmodium falciparum (DD2) proliferation (Rep 2) (AID 743346; call rule not given here); details: P. falciparum Dd2 in erythrocytes, SYBR Green DNA, 72 h; at 28.5 µM (top of the series) unless noted
In short: as §1

[15] = qHTS Screen of the MIPE 4.0 Collection Against Ewings Sarcoma (RDES) (AID 1259252); note: nearly all actives have a fitted effect of over 35% in size; note: potency is the fitted concentration of half-maximal effect
In short: as §2

[16] = qHTS assay for measurement of the activity of small molecule inhibitors on Zika virus induced Caspase-3 activity in human astrocytoma cells (AID 1224859);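 note: plate controls were ZIKV-infected untreated cells for no effect and uninfected cells for full effect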
In short: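 Human SNB-19 astrocytoma cells in RPMI 1640 with 10% FBS receive compound one hour ahead of Zika virus at 2 FFU/cell. After 6 h infection, caspase-3/7 activity is detected by Caspase-Glo luminescence.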

[17] = Identifying Small Molecule Inhibitors of Pancreatic Cancer Stem Cells (A2780, Spheroid) (AID 1259357); details: Potency: A2780 spheroid viability;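 note: compound exposure lasted 48 h before the ATP luminescence read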; note: potency is the fitted concentration of half-maximal effect
In short: (§3)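 Cytotoxicity read by CellTiter-Glo luminescence after 48 h compound exposure at 37C; percent activity scaled between DMSO-treated cells and cell-free wells. Spheroid formats used cells pre-formed 14 days in stem cell media on hydrogel.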

[18] = qHTS assay to identify small molecule inhibitors of chordoma cells - UCH-1 (AID 1259355); note: % is set by controls: 0 for no effect and ±100 for the full control effect; nearly all actives have a fitted effect of over 55% in size
In short: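 Luminescent ATP read-out (CellTiter-Glo, 30min at room temperature) measured viability of UCH-1 cells exposed for 48hr to test drugs at 15 concentrations, co-dosed with a five-agent combination of auranofin, camptothecin, doxorubicin, rubitecan and topotecan.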

[19] = qHTS assay to identify small molecule inhibitors of chordoma cells - UCH-2 (AID 1259356); note: % is set by controls: 0 for no effect and ±100 for the full control effect
[20] = Identifying Small Molecule Inhibitors of Pancreatic Cancer Stem Cells (Panc1, Spheroid) (AID 1259359);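 note: potency is the fitted concentration of half-maximal effect; compound exposure lasted 48 h before reading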
In short: as §3

SMILES	remaining parasite growth % (stronger effect = lower value) [1] [%]	activity, percent of control [2] [%]	remaining proliferation (% of control), lower = more inhibition [3] [%]	parasite growth, % of DMSO control [4] [%]	parasite growth remaining, % of DMSO control (lower = more inhibition) [5] [%]	growth, % of control [6] [%]	cell viability, % of control (lower = more cytotoxic) [7] [%]	viability (% of control) [8] [%]	Potency [9]	Potency [10]	Potency [11]	Potency [12]	Potency [13]	parasite growth, % of control (lower = inhibition) [14] [%]	Potency [15]	Potency [16]	Potency [17]	Potency [18]	outcome [19]	Potency [20]
O=C(c1ccc(Nc2nccc(-c3cc4ccccc4s3)n2)cc1)N1CCC(N2CCCC2)CC1	-2.23	-0.895	-1.21	4.58	6.27	4.99	11.5	3.16	inactive	18.7 µM (active)	20.9 µM (active)	20.9 µM (active)	26.4 µM (active)							
COc1ccc(CC2SC(=O)NC2=O)cc1C(=O)NCc1ccc(C(F)(F)F)cc1 (configuration not stated)	90.2	93.1	54.2	32.5		55.5	96	84.9	inactive	inactive	inactive	inactive	inactive	56.9						
NCC(=O)Nc1ccc(-n2nc(C(F)(F)F)cc2-c2ccc3c(ccc4ccccc43)c2)cc1				5.62	8.46	4.19	1.18	0.933		4.18 µM (active)	18.7 µM (active)	20.9 µM (active)		12.2	20.9 µM (active)					
NC(=O)c1cccc2cn(-c3ccc([C@@H]4CCCNC4)cc3)nc12				12.4	11.3	6.74	116	5.94		3.72 µM (active)	7.43 µM (active)	2.35 µM (active)		25.3	1.87 µM (active)	inactive				
CN(C)CCCN=c1c2ccccc2n(C)c2[nH]c(=O)n(C)c(=O)c12	5.55	15.1	3.8	5.98	10.8	3	2.75		inactive	10.5 µM (active)	1.18 µM (active)	2.96 µM (active)	20.9 µM (active)		2.64 µM (active)	inactive	inactive			
COc1ccc(C(=O)CC2(O)C(=O)Nc3c(Cl)ccc(Cl)c32)cc1 (configuration not stated)				74.3	85.7	62.1	26.7	11.2		3.32 µM (active)	1.48 µM (active)	1.66 µM (active)		75.9	2.35 µM (active)	inactive				
CN1c2cc(O)c(N=NC(N)=O)cc2CC1S(=O)(=O)O (configuration not stated)							170	126		inactive	inactive	inactive		19.7	inactive			inactive	inactive	
CCC(=C(c1ccccc1)c1ccc(OCCN(C)C)cc1)c1ccccc1	17.2	5.96	8.11	53.1	37.8	69.7	31.7	23.2		16.6 µM (active)	20.9 µM (active)	16.6 µM (active)		31		inactive				
Cc1[nH]c2ccccc2c1CCNCc1ccc(C=CC(=O)NO)cc1	-0.764	-0.223	-0.887	4.38	7.14	2.36	7.87	7.62		0.0833 µM (active)	0.0935 µM (active)	0.0469 µM (active)	0.235 µM (active)	6.72		inactive				0.59 µM (active)
O=C(O)C1(Cc2cccc(Nc3nccs3)n2)CCC(Oc2cccc(Cl)c2F)CC1 (configuration not stated)					98.3	92	88.8	33.8		1.66 µM (active)	0.743 µM (active)	0.372 µM (active)		59.5	4.69 µM (active)	inactive				
C[C@]12CC[C@H](O)CC1=CCC1C2CC[C@]2(C)C(n3cnc4ccccc43)=CCC12 (some centres not stated)				6.89	72.8	9.11	109	91.9		inactive	inactive	inactive		21.9		inactive				
CC1(C)CCC(c2ccc(Cl)cc2)=C(CN2CCN(c3ccc(C(=O)NS(=O)(=O)c4ccc(N[C@H](CCN5CCOCC5)CSc5ccccc5)c(S(=O)(=O)C(F)(F)F)c4)cc3)CC2)C1	0.209	2.76	-0.0239	17.1	8.31	9.9	7.3	16.1		18.7 µM (active)	29.6 µM (active)	5.26 µM (active)		16.8	26.4 µM (active)		20.9 µM (active)			
Clc1cccc(-n2nnnc2NCc2ccccc2Oc2ccccn2)c1Cl							100	100		inactive	inactive	inactive			inactive	inactive				
CC(=O)Nc1sc2c(c1-c1nc3ccccc3s1)CNC2	100	96.7	74.7	20.4	15.4	10.8	8.36	4.86		14.8 µM (active)	16.6 µM (active)	13.2 µM (active)	inactive		16.6 µM (active)	inactive				
C1=CCOCc2cc(ccc2OCCN2CCCC2)Nc2nccc(n2)-c2cccc(c2)OCC1				5.07	5.48	5.8	8.21	5.28		4.69 µM (active)	6.62 µM (active)	7.43 µM (active)	5.26 µM (active)	15.5		inactive	3.32 µM (active)			
COc1cc2c(Oc3ccc4[nH]c(C)cc4c3F)ncnc2cc1OCCCN1CCCC1	-0.853	1.27	0.351	6.49	8.16	6.98	7.59	6.46		23.5 µM (active)	23.5 µM (active)	16.6 µM (active)	2.35 µM (active)	15.9	23.5 µM (active)	inactive				
